The source of these data is PubChem BioAssay (NCI).

Where “and” joins values, the source holds several entries; their conditions need not be identical. Equal values may be shown once. This is part of a sample that, as a whole, favours compounds with a hit. Of some 79,000 tested, about 15% had one in any assay. A structure can be active in one record and inactive in another. Calls of active or inactive are those of the source. No stated cut-off is given here; in the data, active means growth inhibition above about 70%; inactive means the rest.

Test [1] in a line: NCI Yeast Anticancer Drug Screen. Data for the rad50 strain (AID 155).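 Further: 0% = growth of vehicle-only cultures of the same strain.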 As to conditions: S. cerevisiae rad50 strain growth inhibition, stronger effect = higher value. A digest of the protocol:
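Genetically altered yeast (DNA repair pathway); compound treatment; growth inhibition vs vehicle ctrl.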

Test [2] is described as follows: NCI Yeast Anticancer Drug Screen. Data for the mec2-1 strain (AID 157). As to conditions: S. cerevisiae mec2-1 strain, stronger effect = higher value. The method in brief: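 mec2-1 yeast strain, carrying an alteration in DNA damage repair or cell cycle control, was exposed to compounds; growth inhibition was measured relative to vehicle-treated controls.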
A short description of test [3]: NCI Yeast Anticancer Drug Screen. Data for the sgs1 mgt1 strain (AID 161).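 Further: 0% = growth of cultures given vehicle only.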 To be noted: S. cerevisiae sgs1 mgt1 strain, stronger effect = higher value. The method in brief:
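Percent growth inhibition was derived by comparing compound-exposed mutant yeast with vehicle-exposed cultures. The strain carries alterations in DNA damage repair.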

A short description of test [4]: NCI Yeast Anticancer Drug Screen. Data for the cln2 rad14 strain (AID 165).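 Further: 0% = growth equal to vehicle treated cultures.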 To be noted: S. cerevisiae cln2 rad14 strain, stronger effect = higher value. A digest of the protocol: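 Yeast carrying cln2 and rad14 alterations (cell cycle control and DNA damage repair) were exposed to compounds. Growth inhibition was measured against vehicle-treated controls.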
The nature of test [5]: NCI Yeast Anticancer Drug Screen. Data for the bub3 strain (AID 167). To be noted: S. cerevisiae bub3 mutant strain, stronger effect = higher value. The method in brief:
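Yeast carrying a defined mutation is treated with each compound, and growth is compared with that of vehicle-exposed cells to give inhibition.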

Test [6] in a line: NCI Yeast Anticancer Drug Screen. Data for the mlh1 rad18 strain (AID 175). To be noted: S. cerevisiae mlh1 rad18 strain growth inhibition, stronger effect = higher value. A digest of the protocol: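 Growth inhibition of the yeast strain was measured after compound exposure and expressed relative to vehicle-treated controls. The strain carries defined defects in DNA damage repair.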
The mark [7] stands for this setting: at 5.0 µM (retest, dose inferred, filed as 0.5).
Setting [8] is: at 50.0 µM (retest, dose inferred, filed as 5.0).

Regarding `COC(=O)[C@@H](NS(=O)(=O)CC12CCC(CC1)C2(C)C)C(C)(C)C`, the growth inhibition was 2% (inactive) in test [1] (setting [7]); 50% (inactive) in test [1] (setting [8]); 14.2% (inactive) in test [1] (at 50.0 µM); 1% (inactive) in test [2] (setting [7]); 51% (inactive) in test [2] (setting [8]); 26.1% (inactive) in test [2] (at 50.0 µM). Moreover, the growth inhibition in test [3] (setting [7]) is 16% (inactive); in test [3] (setting [8]) it was 70% (active); in test [3] (at 50.0 µM), 25.7% (inactive); in test [4] (setting [7]), 6% (inactive); in test [4] (setting [8]), 48% (inactive); in test [4] (at 50.0 µM), 21.4% (inactive). Moreover, the growth inhibition was 0% (inactive) in test [5] (setting [7]); 54% (inactive) in test [5] (setting [8]); 10.9% (inactive) in test [5] (at 50.0 µM); 0% (inactive) in test [6] (setting [7]); 83% (active) in test [6] (setting [8]); 58.6% (inactive) in test [6] (at 50.0 µM).
Regarding `O=C1C(CN2CCOCC2)CCCC1CN1CCOCC1` (stereo not drawn), the growth inhibition was 0% (inactive) in test [1] (setting [7]); 97% (active) in test [1] (setting [8]); 12.2% (inactive) and 1.25% (inactive) in test [1] (at 50.0 µM); 4% (inactive) in test [2] (setting [7]); 98% (active) in test [2] (setting [8]); 35% (inactive) and 33.8% (inactive) in test [2] (at 50.0 µM). For the same compound, the growth inhibition in test [3] (setting [7]) was 2% (inactive); in test [3] (setting [8]), 96% (active); in test [3] (at 50.0 µM), 10.8% (inactive) and 24.9% (inactive); in test [4] (setting [7]), 3% (inactive); in test [4] (setting [8]) it was 97% (active); in test [4] (at 50.0 µM), 19.1% (inactive) and -27.2% (inactive). Moreover, the growth inhibition in test [5] (setting [7]) was 0% (inactive); in test [5] (setting [8]), 95% (active); in test [5] (at 50.0 µM) it was 1.05% (inactive) and 69.5% (inactive); in test [6] (setting [7]) it was 3% (inactive); in test [6] (setting [8]), 97% (active); in test [6] (at 50.0 µM), 26.8% (inactive) and 9.15% (inactive).
On to `COc1ccc(Oc2ccccc2N)cc1`, for which the growth inhibition is 0% (inactive) in test [1] (setting [7]); 93% (active) in test [1] (setting [8]); 83.7% (active) in test [1] (at 50.0 µM); -1% (inactive) in test [2] (setting [7]); 95% (active) in test [2] (setting [8]); 59.3% (inactive) in test [2] (at 50.0 µM). In addition, the growth inhibition in test [3] (setting [7]) was -2% (inactive); in test [3] (setting [8]) it was 93% (active); in test [3] (at 50.0 µM) it was 69.3% (inactive); in test [4] (setting [7]) it was -8% (inactive); in test [4] (setting [8]) it was 95% (active); in test [4] (at 50.0 µM), 88.3% (active). Also, the growth inhibition in test [5] (setting [7]) is 6% (inactive); in test [5] (setting [8]), 93% (active); in test [5] (at 50.0 µM) it was 63.4% (inactive); in test [6] (setting [7]), -3% (inactive); in test [6] (setting [8]), 96% (active); in test [6] (at 50.0 µM), 90.5% (active).
In the case of `CCCC1CCC(=C2C(=O)CCC2=O)O1` (stereo not drawn), the growth inhibition in test [1] (setting [7]) is 6% (inactive); in test [1] (setting [8]) it was 21% (inactive); in test [1] (at 50.0 µM), -4.75% (inactive) and 90.7% (active); in test [2] (setting [7]), 2% (inactive); in test [2] (setting [8]), 19% (inactive); in test [2] (at 50.0 µM), -8.75% (inactive) and 92.2% (active). Besides, the growth inhibition was 9% (inactive) in test [3] (setting [7]); 26% (inactive) in test [3] (setting [8]); -5.55% (inactive) and 92.7% (active) in test [3] (at 50.0 µM); -2% (inactive) in test [4] (setting [7]); 8% (inactive) in test [4] (setting [8]); 0.65% (inactive) and 91.2% (active) in test [4] (at 50.0 µM). Also, the growth inhibition was 8% (inactive) in test [5] (setting [7]); 9% (inactive) in test [5] (setting [8]); 2.55% (inactive) and 91% (active) in test [5] (at 50.0 µM); 15% (inactive) in test [6] (setting [7]); 35% (inactive) in test [6] (setting [8]); -13.1% (inactive) and 90.8% (active) in test [6] (at 50.0 µM).
`CN(C)c1ccc(/C=C/c2ccnc3ccccc23)c(Cl)c1`: the growth inhibition is -7% (inactive) in test [1] (setting [7]); 10% (inactive) in test [1] (setting [8]); -1.1% (inactive) and 16.1% (inactive) in test [1] (at 50.0 µM); -7% (inactive) in test [2] (setting [7]); -4% (inactive) in test [2] (setting [8]); 11.4% (inactive) and 3.15% (inactive) in test [2] (at 50.0 µM). In addition, the growth inhibition in test [3] (setting [7]) is -1% (inactive); in test [3] (setting [8]), 35% (inactive); in test [3] (at 50.0 µM) it was -0.1% (inactive) and -2% (inactive); in test [4] (setting [7]) it was -22% (inactive); in test [4] (setting [8]), -29% (inactive); in test [4] (at 50.0 µM) it was -32.5% (inactive) and 35.4% (inactive). Moreover, the growth inhibition in test [5] (setting [7]) was -1% (inactive); in test [5] (setting [8]), 43% (inactive); in test [5] (at 50.0 µM) it was -1% (inactive) and 23.1% (inactive); in test [6] (setting [7]), -13% (inactive); in test [6] (setting [8]), 28% (inactive); in test [6] (at 50.0 µM), -5.45% (inactive) and -11.5% (inactive).
With `O=NC1C(Br)C2CC1C1C(Cl)C(Cl)CC21` (stereo not drawn), the growth inhibition in test [1] (setting [7]) was 6% (inactive); in test [1] (setting [8]), 10% (inactive); in test [1] (at 50.0 µM), 58.7% (inactive); in test [2] (setting [7]), 12% (inactive); in test [2] (setting [8]), 13% (inactive); in test [2] (at 50.0 µM), 29.9% (inactive). Further, the growth inhibition was -5% (inactive) in test [3] (setting [7]); 6% (inactive) in test [3] (setting [8]); 76.8% (active) in test [3] (at 50.0 µM); -2% (inactive) in test [4] (setting [7]); -7% (inactive) in test [4] (setting [8]); 44.1% (inactive) in test [4] (at 50.0 µM). Besides, the growth inhibition in test [5] (setting [7]) is 1% (inactive); in test [5] (setting [8]), -6% (inactive); in test [5] (at 50.0 µM), 10.1% (inactive); in test [6] (setting [7]), 25% (inactive); in test [6] (setting [8]), 66% (inactive); in test [6] (at 50.0 µM) it was 49.2% (inactive).
